An excerpt weighted towards active compounds, which were near 3.5% of everything screened.
FBW7 activator – activators of human E3 ligase FBW7 | Q969H0 | AlphaScreen FBW7–phospho-cyclin E peptide binding, activator screen | normalized activity (activation), % at 26.1 µM | 650,000 tested, 0.13% active | AID 1259310; in the data active = normalized activity above about 1.9%;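 also: purified mutant Fbw7 with reduced substrate affinity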
GPR151 ag – human GPR151 activation. 650,000 tested, 1% active. Q8TDV0. PathHunter beta-arrestin GPR151 cells, luminescence. activation, % at 11.2 µM; in the data active = activation above about 4.9%
MITF inh – human MITF inhibition, primary screen; O75030; AlphaScreen MITF homodimerization, bead proximity signal; inhibition, % at 2.6 µM; 650,000 tested, 0.91% active; AID 1259374; in the data active = inhibition above about 50%
Target sequence (O75030 whole entry, looked up): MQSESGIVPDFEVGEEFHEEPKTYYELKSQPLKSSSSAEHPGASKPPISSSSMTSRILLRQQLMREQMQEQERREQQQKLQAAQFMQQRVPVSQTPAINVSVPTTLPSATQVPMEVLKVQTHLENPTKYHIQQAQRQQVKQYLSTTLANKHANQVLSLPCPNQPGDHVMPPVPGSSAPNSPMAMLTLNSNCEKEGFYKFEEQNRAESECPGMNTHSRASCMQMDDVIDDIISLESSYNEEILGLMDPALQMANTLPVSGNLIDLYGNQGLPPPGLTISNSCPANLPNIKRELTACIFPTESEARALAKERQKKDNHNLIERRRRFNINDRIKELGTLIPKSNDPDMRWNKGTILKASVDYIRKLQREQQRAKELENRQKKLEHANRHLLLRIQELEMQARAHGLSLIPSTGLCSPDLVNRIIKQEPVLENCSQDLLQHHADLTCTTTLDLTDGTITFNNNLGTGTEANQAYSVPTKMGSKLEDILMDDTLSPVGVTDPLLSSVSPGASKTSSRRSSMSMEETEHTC
TEAD-YAP inh – TEAD-YAP interaction inhibition | HEK-TIYL cells, TEAD-Gal4/YAP UAS-luciferase luminescence | inhibition, % at 9.12 µM | 640,000 tested, 1.4% active | AID 1259422; in the data active = inhibition above about 32%
Large screens that a line does not name were inactive.

CN(CCCN1c2ccccc2CCc2ccccc21)CC(=O)c1ccc(Cl)cc1	none
NS(=O)(=O)c1ccc(N/N=C/c2ccccc2Cl)c([N+](=O)[O-])c1	none
CCCCN(C)C(=O)CNC(=O)Cn1cnc2ccccc2c1=O	none
Oc1ccccc1-c1nc2cnccn2c1NCc1ccc2c(c1)OCO2	TEAD-YAP inh 57
CC(=O)NC1(c2ccccc2)CCN(CC(=O)Nc2c(C)nn(C)c2C)CC1	none
CC(=O)N(c1ccccc1)N1C(=O)c2cccc3cccc(c23)C1=O	none
O=c1[nH]c(-c2cc(O)c(O)c(O)c2)nc2sc3c(c12)CCCC3	TEAD-YAP inh 60
COc1ccc(C2=N/C(=C\c3cccs3)C(=O)O2)cc1Br	none
Cc1ccc(S(=O)(=O)N2CCN(c3nnnn3-c3ccccc3)CC2)cc1Cl	FBW7 activator 2.2
COc1ccccc1C(=O)N1CCN(c2cccc(C)c2C)CC1	TEAD-YAP inh 47.1
Cc1ccc2oc(C(=O)NCCc3ccc(S(N)(=O)=O)cc3)c(C)c2c1	none
N#C/C(=C\c1ccc(-c2nc3ccccc3s2)o1)C(N)=O	none
O=C(/C=C/c1ccccc1)OCCN1C(=O)c2cccc3c(N4CCOCC4)ccc(c23)C1=O	none
Fc1ccc(C2C=C(c3ccccc3)Nc3ncnn32)cc1 (configuration not stated)	none
Cc1[nH]cnc1CN1CCCC(C(=O)c2ccc(Oc3ccccc3)cc2)C1 (configuration not stated)	TEAD-YAP inh 33
O=C(NC1CCCCC1)/C(=C\c1ccco1)NC(=O)c1ccccc1	none
COc1ccc2c(c1)OCC(c1nc3cc(-c4cn[nH]c4)c(F)cc3[nH]1)C2 (configuration not stated)	TEAD-YAP inh 84
Cc1ncn(-c2ccc(Nc3ncc4cccc(-c5cnn(CC6CC6)c5)c4n3)cc2)n1	TEAD-YAP inh 49
O=C(Nc1ccc(F)cc1F)C1CCCN(c2ncnc3c2nc2n3CCCCC2)C1 (configuration not stated)	none
CCCCN(C)c1ncnc2scc(-c3ccccc3)c12	none
O=C(Nc1ccncc1)c1ccc(C(=O)c2ccccc2)cc1	TEAD-YAP inh 55
Cc1ccc(OCc2nc3ccccc3n2C2CCN(C(=O)/C=C/c3cnc[nH]3)CC2)cc1	none
COc1ccc(C2C(C(=O)Nc3ccc(Br)cc3C)CCC(=O)N2c2ccc(OC)cc2)cc1 (configuration not stated)	none
O=C(O)CCC(=O)N1N=C(c2ccc(Cl)cc2)CC1c1ccc(Cl)cc1 (configuration not stated)	none
O=C(NCCOc1ccc(Cl)cc1)c1cccc(C(=O)NCCOc2ccc(Cl)cc2)c1	none
COc1ccccc1NC(=O)N1CCC(c2nc3ccc(C)cc3[nH]2)CC1	TEAD-YAP inh 63.9
Cc1ccc(C(=O)N2CCN(c3nc(-c4ccccc4)c4cc(Br)ccc4n3)CC2)cc1	none
C1=C(CCNc2nc(Cc3ccccc3)nc3sc4c(c23)CCCC4)CCCC1	none
Cc1c(CN2CCCC(c3[nH]ncc3-c3ccc(F)cc3)C2)cnn1C (configuration not stated)	none
COCCOC(=O)c1c(C)oc2cc(C)c(NS(=O)(=O)c3cccs3)cc12	none
CCOc1ccc(-c2cc(=O)n(CC(=O)NCc3cccs3)cn2)cc1	TEAD-YAP inh 43.9
Cc1ccc(-c2nc(CS(=O)CC(=O)NCC3CCCO3)c(C)o2)cc1 (configuration not stated)	FBW7 activator 1.9
N=c1c2c(-c3ccccc3)c(-c3ccccc3)n(Cc3ccco3)c2ncn1CCO	TEAD-YAP inh 68
CC(=O)N1CCc2cc(S(=O)(=O)Nc3c(C)cc(C)cc3C)ccc21	none
Cc1cc(C=C2C(=O)NC(=O)NC2=O)c(C)n1-c1ccc(C(=O)O)c(Cl)c1	MITF inh 54
O=C(Nc1ccc(OCc2ccccc2)cc1)c1ccc(CN2CCOCC2)cc1	TEAD-YAP inh 49
O=C(CCC1(Cc2ccc(F)cc2)CCC(=O)N1)NCc1c(F)cccc1F (configuration not stated)	TEAD-YAP inh 35.6
COc1ccccc1N1CCN(Cc2cc(Br)c(O)c3ncccc23)CC1	TEAD-YAP inh 81
Cc1sc2ncnc(NCc3ccccc3)c2c1C	none
Cc1cc(O)c(C)c(O)c1/C=N\NC(=O)CNC(=O)C(c1ccccc1)c1ccccc1	TEAD-YAP inh 33
CCOc1ccc(-c2n[nH]c3c2C(c2ccc(F)cc2)NC3=O)cc1 (configuration not stated)	none
c1cc(-c2cncc(N3CCOCC3)c2)nc(Nc2ccc(-c3cnn(CCN4CCOCC4)c3)cc2)n1	TEAD-YAP inh 96.0
Cc1cccc(OCCCC(=O)Nc2nccs2)c1	none
COc1ccc(C(=O)COc2ccccc2OC)cc1OC	none
COc1cc(/C=C2\SC(N3CCCCC3)=NC2=O)ccc1O	TEAD-YAP inh 50
CC(C)C(=O)Nc1ccc(S(=O)(=O)NCC(c2cccs2)N(C)C)cc1 (configuration not stated)	none
Cc1cc(C(=O)N/N=C/c2cc(N=Nc3ccccc3)ccc2O)n[nH]1	TEAD-YAP inh 62
Cc1ccc2oc3nn(-c4ccccc4)c(=O)c-3cc2c1	TEAD-YAP inh 53
c1cncc(-c2csc(Nc3ccnc(Nc4ccc(N5CCOCC5)cc4)c3)n2)c1	TEAD-YAP inh 33
CC(C)(C)c1cc(CC(=O)O)c2c(c1)C(C)(C)CC2	TEAD-YAP inh 47.9
CC(=O)Oc1ccccc1N1C(=O)c2ccc(Oc3ccc([N+](=O)[O-])cc3)cc2C1=O	none
CCS(=O)(=O)c1ncc(Cl)c(C(=O)Nc2cccc(C(F)(F)F)c2)n1	TEAD-YAP inh 34.1
Cc1cnc(Nc2ccc(C(F)(F)F)cc2)nc1Nc1ccc2c(c1)OCO2	none
CSC1=C(C#N)C(c2ccccc2C)C2=C(CCCC2=O)N1 (configuration not stated)	TEAD-YAP inh 39
COc1ccc(/C=C/C(=O)c2ccc(S(=O)(=O)NCc3cccnc3)cc2)cc1	TEAD-YAP inh 35
COCCn1c(=NC(=O)Cc2ccccc2)sc2cc(OC)ccc21	none
COc1ccc(C(=O)NNC(=O)COc2ccc(Br)cc2C)cc1	none
O=C(NC1CC1)c1ccc(-c2nc(NCCO)c3ncn(-c4ccccc4)c3n2)cc1	TEAD-YAP inh 68
c1coc(CN2CCN(Cc3ccncc3)CC2)c1	none
NC(=O)c1cccc2c1NC(C(=O)O)C1CC=CC21 (configuration not stated)	MITF inh 57.0
Cc1cccc(N2CCN(S(=O)(=O)N(C)C)CC2)c1C	none
Cc1cc(F)ccc1S(=O)(=O)NCC(c1ccsc1)N1CCOCC1 (configuration not stated)	none
CSc1ccc(-c2ccc(-n3ccnc3)cc2)nn1	TEAD-YAP inh 52
Cc1cccc(C(=O)O/N=C(\N)c2ccccn2)c1	TEAD-YAP inh 82
COc1cc(OC)cc(C(=O)NC(C(=O)NCCc2ccccn2)C(C)C)c1 (configuration not stated)	none
O=C(Nc1ccc2[nH]ncc2c1)c1ccc(OC2CCOCC2)nc1	TEAD-YAP inh 47.6
Cc1cc2cc3c(N)c(C(=O)Nc4nonc4C)sc3nc2cc1C	none
COc1ccccc1N1CCN(Cc2ccc(OC)c(OC)c2OC)CC1	none
COc1cccc(-c2nnc3sc(CN4CCc5ccccc5C4)cn23)c1	TEAD-YAP inh 49

Screening data from PubChem.
